Assay outcomes: PubChem, National Center for Advancing Translational Sciences (NCATS)
An excerpt weighted towards active compounds, which were near 3.2% of everything screened.
Nrf2 block – Nrf2 qHTS screen for inhibitors. 360,000 tested, 2.1% active. Potency, µM (highest dose often 46 µM), inactives show at the highest dose activity change, negative = inhibition, most hits filed as inhibitors. AID 504444, 2011. A549 ARE-Fluc reporter, luciferase luminescence, 18-24 h; also: potency is read from the fitted curve at half-maximal effect; % is scaled to controls: 0 for no effect and ±100 for the full control effect; nearly all actives have a fitted effect of over 60% in size
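Cells were seeded and rested 2 h, then exposed to compounds for 18-24 h. CellTiter-Fluor was read first as a viability measure. BugLite was added 15 min before the final luminescent read of ARE-luciferase activity in A549 cells.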
Nrf2 activator – qHTS of Nrf2 Activators; 410,000 tested, 0.31% active; AREc32 ARE-luciferase reporter (MCF7-derived line), luminescence, 24 h; Potency, µM (highest dose often 46.1 µM), inactives show at the highest dose activation, hits mostly activators; also: potency is read from the fitted curve at half-maximal effect; % of control where 0% means no effect; nearly all actives have a fitted effect of over 65% in size
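Nrf2 activation is followed as ARE-luciferase induction in the AREc32 line after one day of compound treatment; luminescence is read with Steady-Glo.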
A549 viability – Nrf2 qHTS screen for inhibitors: counterscreen for cytotoxicity. Potency, µM (highest dose often 46 µM), for the others: at the top dose activity change, negative = cytotoxicity, actives largely listed as inhibitors. A549 ARE-Fluc cells, CellTiter-Fluor viability, 18-24 h. AID 504648, 2011. 390,000 tested, 0.16% active; also: potency is read from the fitted curve at half-maximal effect; % is scaled to controls: 0 for no effect and ±100 for the full control effect
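A549 ARE_Fluc cells in 5% FBS OPTI-MEM were exposed to compounds in concentration-response for 18-24 h at 37 deg C. Viability was read by CellTiter-Fluor fluorescence (Ex 405/Em 525) after 30 min, before the luciferase read.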
p53 reactivator – qHTS assay for re-activators of p53 using a Luc reporter | 320,000 tested, 0.063% active | Potency, µM (series often up to 92.2 µM), without a hit: at the top dose activity change, positive = activation, most hits filed as activators | AID 504706, 2011 | H1299 p53-A138V BP100-luciferase reporter, luminescence, 24 h; also: potency is read from the fitted curve at half-maximal effect; % of control where 0% means no effect; nearly all actives have a fitted effect of over 45% in size
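p53-null H1299 cells stably carrying temperature-sensitive p53-A138V and a BP100-luciferase reporter were pinned with compounds (4-point, 1:5 series) and held 24 hrs at 37 deg C. Luminescence was read 10 min after detection reagent.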
BRCA1 expr act – qHTS Assay to Identify Small Molecule Activators of BRCA1 Expression. Potency, µM (series often up to 46.1 µM), for the others: top-dose activation, most hits filed as activators. MCF7-BRCA1-FFLuc reporter, luminescence, 48 h; response scale: scaled: vehicle 0%, 10 µM genistein 100%. AID 624202, 2012. 380,000 tested, 1.1% active; also: potency is read from the fitted curve at half-maximal effect; nearly all actives have a fitted effect of over 80% in size
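Quantitative HTS in MCF7 cells stably reporting BRCA1 expression via firefly luciferase. Compound treatment lasts 48 h at 37 °C in phenol-red free MEM. Activation is expressed relative to genistein at 10 microM and DMSO.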
IL-2 act – qHTS of IL-2 Activators. IL-2 activation reporter assay, cell-based qHTS; stimulated with anti-CD3/CD4/CD28 beads; in transgenic mouse T cells. activation, % (series mostly up to about 46 µM). 360,000 tested, 0.065% active; in the data active = activation above about 50%; inconclusive = mostly about 30% to 49%; also: 0% is about no effect
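Unstimulated transgenic mouse T cells; 60-min compound exposure; bead-based TCR/CD4/CD28 stimulation; 18 h culture, 37 degrees C; dual fluorescence (EGFP, DsRed) plate cytometry.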
An asterisk follows results filed as active; ? = inconclusive; · = not tested or not shown; [ ] = another dose, or the depositor's remark. Unless noted, calls follow the shape of the dose curve; as a rule, active = well fitted curve in the direction sought with a large enough effect; inconclusive = small, poorly fitted or top-dose-only effect, or another doubt; inactive = no such curve, though single readings can be large; an effect the other way counts as inactive or inconclusive.

SMILES | Nrf2 block | Nrf2 activator | A549 viability | p53 reactivator | BRCA1 expr act | IL-2 act
O=c1oc2c(CN3CCOCC3)c(O)ccc2cc1-c1ccc(Cl)cc1 | · | 6.6% | 20.3% | · | · | ·
Cc1sc2ncnc(N3CCC(C(=O)Nc4ccc(Cl)c(Cl)c4)CC3)c2c1C | ? | -0.6% | -5.8% | -10.6% | -13.8% | 0.0
CCCN(CCC)C(=O)CC(c1ccccc1)c1cc(Br)ccc1O (centres undefined) | 16.4µM* | 0.0% | ? | -11.3% | -44.5% | -3.7
Cc1cc(NC(=O)CSc2nc3cc(Cl)ccc3o2)no1 | 9.4% | -0.3% | -0.7% | -0.2% | 12.5% | -0.5
COc1ccccc1N/N=C/c1ccc2c(c1)OCO2 | ? | 3.9% | -0.9% | 13.6% | 46.5% | 0.0
Cc1cc(C(=O)NC2CCCc3c2cnn3-c2ccc(C)c(C)c2)no1 (centres undefined) | 10.3µM* | 0.0% | -18.9% | -2.2% | 2.1% | -0.4
N=c1c2c(ccn1CCCc1ccccc1)Oc1ccc3ccccc3c1C2c1ccccc1 (centres undefined) | 14.6µM* | · | 14.6µM* | · | · | ·
COc1ccccc1NC(=O)N(Cc1ccco1)Cc1cc2cc(C)cc(C)c2[nH]c1=O | 23.1µM* | 0.4% | ? | -6.4% | -63.7% | 1.3
CCN(CC)CCn1c(NCc2ccc(C)o2)nc2ccccc21 | 18.9% | 3.2% | 6.2% | 1.5% | -1.4% | 0.7
O=C(NCCc1c[nH]c2ccccc12)c1ccc(F)cc1F | ? | 2.4% | 0.9% | ? | 3.98µM* | 0.7
Cc1cc(-c2ccccc2)cc(-c2ccccc2)[n+]1C | 11.6µM* | 0.4% | -12.5% | -0.3% | -29.2% | -5.3
COCC(=O)n1nc(-c2ccccc2)nc1NCc1cccs1 | 10.9% | 2.6% | -1.4% | 15.8% | 10µM* | -0.9
CC(=O)[C@@]1(O)CC[C@H]2[C@@H]3C[C@H](C)C4=CC(=O)C=C[C@]4(C)[C@@]3(F)[C@@H](O)C[C@@]21C | ? | 0.4% | 9.1% | -0.7% | 20.3% | 2.5
Cc1ccc(NC(=O)c2sc3nc(CCl)[nH]c(=O)c3c2C)c(C)c1 | ? | 7.9% | -12.8% | 4.8% | 11.2µM* | -4.5
O=C(c1ccc(CSc2ccc(Cl)cc2)cc1)N1CCCC1 | -2.7% | 10.7% | -3.9% | 2.2% | 10µM* | 0.1
Cc1n[nH]c(C)c1CCc1nc2c3ccccc3nc(SCC(=O)Nc3ccc(F)cc3)n2n1 | · | -0.8% | -14.8% | · | · | ·
Cc1sc(NC(=O)/C=C/c2ccco2)c(C(=O)O)c1C | ? | ? | -17.2% | 4.7% | 2.24µM* | 8.1
COc1ccc(OC)c(CNC(=O)CSc2c3c(nc4cc(Cl)ccc24)CCCC3)c1 | -15.9% | ? | -15.9% | · | · | ·
O=c1c2c3c(sc2ncn1/N=C/c1ccccc1)CCCC3 | ? | -0.7% | -0.6% | 17.4% | 20µM* | 1.0
COc1ccc(OC)c(CCNC(=O)c2nc(-c3ccc(Cl)cc3)n3c2CCCCC3)c1 | ? | 4.0% | -14.7% | · | · | ·
CC(C)CCNc1nc2c(S(=O)(=O)c3ccc(Br)cc3)nnn2c2ccsc12 | 0.8% | 0.2% | -1.9% | · | · | ·
COc1ccc(CCNc2ncnc3sc(C)cc23)cc1OC | 23.1µM* | 1.3% | -17.9% | 0.9% | -55.4% | -0.7
COc1ccc(N2CCN(S(=O)(=O)c3ccc(-c4ccno4)cc3OC)CC2)cc1 | · | -0.2% | 2.3% | · | · | ·
Cc1ccc(CSc2nc3ccc(NC(=O)C(C)C)cc3s2)cc1 | -18.1% | -0.8% | 0.8% | · | 0.0% | ·
CCN(CC)S(=O)(=O)c1ccc2oc(SCC(=O)NC3CC3)nc2c1 | 16.8% | 3.7% | 1.5% | 4.2% | 28.6% | 1.0
SMILES | Nrf2 block | Nrf2 activator | A549 viability | p53 reactivator | BRCA1 expr act | IL-2 act
COc1ccc2nc(Sc3c([N+](=O)[O-])nc(C)n3Cc3ccccc3)[nH]c2c1 | 13µM* | ? | ? | -28.8% | -19.3% | -3.2
CCOC(=O)c1nc(Nc2ccccc2CC)c2ccccc2n1 | 23.1µM* | -0.5% | 4.4% | -2.8% | -26.3% | -6.9
COc1cc(C=O)ccc1OCCCOc1ccccc1C(=O)O | 8.2µM* | -2.1% | 10.7% | -12.7% | -44.1% | 0.6
Cc1ccc2c(c1)c1c(c(=O)n(Cc3ccccc3)c(=O)n1Cc1ccccc1F)n2C | 7.3% | 0.3% | 4.8% | · | 3.8% | ·
O=C1C=CC(=O)c2c(O)c(CO)c(CO)c(O)c21 | 23.1µM* | 8.4% | 16.4µM* | · | -65.6% | -0.3
CSc1nsc(SC)c1C(=O)Nc1ccc(C(C)(C)C)cc1 | ? | 11.2µM* | 5.6% | -2.0% | -10.1% | -0.3
COc1ccc(CCNC(=O)c2cc3c(s2)-c2ccccc2OC3)cc1OC | 23.1µM* | -0.1% | 2.4% | · | · | ·
CCC(=O)NCCc1c[nH]c2ccccc12 | 20.7% | -0.2% | 0.6% | · | 0.5% | -1.3
CC1CCC(NC(=O)c2cccn2C)CC1 (centres undefined) | ? | 0.8% | -2.8% | · | ? | 0.2
O=C(C1=C[C@H](c2csc3ccccc23)C[C@H](OCc2ccc(CO)cc2)O1)N1CCCCCCC1 | 23.1µM* | 0.8% | -19.0% | · | -8.2% | -1.6
CCOC(=O)C1=C(C)N=c2s/c(=C\c3cccc(OCC(=O)O)c3)c(=O)n2C1c1ccccc1OC (centres undefined) | 2.2% | -0.2% | -18.5% | -5.9% | 6.8% | -1.2
CCOc1ccccc1-c1nnc2n1N=C(c1c(OC)cccc1OC)CS2 | 1.5% | · | 1.2% | · | · | ·
Cc1ccc(-c2csc3nnc(SCC(=O)Nc4nsc(-c5ccccc5)n4)n23)cc1 | 20.6µM* | 3.7% | 0.9%[1.84 µM] | · | -37.8% | 0.9
CC(=O)O/N=C/c1c(N2CCOCC2)n(C)c2ccccc12 | 6.51µM* | 0.4% | · | -2.5% | -78.9% | -2.9
O=C(Nc1nc2ccccc2s1)c1ccc(OCC2CCCO2)cc1 (centres undefined) | ? | -0.1% | -1.5% | 28.2µM* | -72.1% | 1.0
O=Cc1ccc(OCc2ccc3c(c2)OCO3)cc1 | 10.4% | 1.4% | 0.9% | · | 2.82µM* | 0.6
O=C1NC(=S)S/C1=C\c1ccc(SCc2ccco2)o1 | -9.7% | 14.1% | ? | 0.9% | -5.6% | -1.9
O=C1C=CC(=O)N1CCCCCCCCCCN1C(=O)C=CC1=O | 25.9µM* | ? | ? | · | -91.3% | -1.0
O=C(Cc1cccs1)NCc1ccccc1Br | -11.3% | 0.3% | -1.3% | 15.1% | 2.24µM* | -1.9
